This is a sample that favours compounds with a hit; in the whole collection about 3.7% have one here.
MITF act: increases MITF-driven TRPM1 promoter luciferase signal | SK-MEL-5 TRPM1-promoter luciferase, 24 h; % of positive control, neutral wells = 0 | activation, % at 12.5 µM | actives 0.75% (n = 300,000) | AID 588334;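 active = mean activation of at least 80% with every replicate also reaching 80%; inconclusive = mean reaches 80% but some replicate falls short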
Wnt bcat act: activators of Wnt/beta-catenin signaling; Wnt/beta-catenin reporter cell assay, activator, plate reader; activation, % at 9.35 µM; actives 1.2% (n = 300,000); in the data active = activation above about 30%, passing the limit was not always enough; inconclusive = no clear call, values can overlap the other calls
rRNA inh HTS: inhibits bacterial ribosomal RNA function over humanized ribosomes. GFP signal change (wild-type ribosome), % (no concentration beside the values). E. coli WT GFP vs humanized-ribosome RFP mutants, fluorescence, 24 h; stronger effect = lower value; DMSO median 0, no signal -100. actives 1.6% (n = 350,000). AID 720706;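 active = significant combined selectivity score with lowered wild-type GFP, culture density cut under 30%, mutant RFP and density less affected; inactive = any of these conditions unmet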
AF4-AF9 inh: inhibitors of human MLL-AF4/AF9 interaction; P42568; AlphaScreen, biotin-AF4 peptide binding to FLAG-AF9; inhibition, % at 10 µM; actives 0.47% (n = 350,000);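 active = every replicate reaching a set inhibition limit, whatever the replicate mean, cut at about 25% in these data; inconclusive = mean inhibition reaches that limit but some replicates miss it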
Target sequence (P42568 whole entry, looked up): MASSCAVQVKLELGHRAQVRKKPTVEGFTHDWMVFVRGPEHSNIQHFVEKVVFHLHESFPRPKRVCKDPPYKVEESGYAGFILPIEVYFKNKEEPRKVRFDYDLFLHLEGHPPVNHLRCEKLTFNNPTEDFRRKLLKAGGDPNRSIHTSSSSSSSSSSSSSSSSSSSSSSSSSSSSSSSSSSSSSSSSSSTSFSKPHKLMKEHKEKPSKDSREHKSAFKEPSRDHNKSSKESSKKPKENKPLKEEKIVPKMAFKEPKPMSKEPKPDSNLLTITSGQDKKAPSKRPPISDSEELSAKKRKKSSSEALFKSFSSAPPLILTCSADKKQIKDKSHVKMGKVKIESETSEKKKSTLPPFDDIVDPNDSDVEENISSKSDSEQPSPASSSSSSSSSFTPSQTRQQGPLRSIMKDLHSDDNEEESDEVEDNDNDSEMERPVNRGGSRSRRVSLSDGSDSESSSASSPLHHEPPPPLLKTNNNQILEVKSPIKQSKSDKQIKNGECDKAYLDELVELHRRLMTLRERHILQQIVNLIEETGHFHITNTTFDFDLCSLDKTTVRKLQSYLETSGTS
esBAF inh: blocks esBAF chromatin remodeling in mouse ES cells | Bmi1-luciferase knock-in reporter, 24 h; 100% = twice the neutral-well signal | reporter increase, % at 12.5 µM | actives 2% (n = 350,000) | AID 602393; in the data active = activation above about 40%; inconclusive = no clear call, values can overlap the other calls;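 note: a rise in the Bmi1 reporter signal indicates esBAF inhibition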
esBAF Ring1 qPCR: confirmation of esBAF inhibitors: Ring1 de-repression in mouse ESCs. mouse ESC E14, Ring1 mRNA RT-qPCR fold change. 550 tested, under 10 active. fold change at 33 µM. shares compounds with esBAF inh;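 active = Ring1 gene expression raised more than 2-fold over untreated cells in both replicates at either tested dose; inconclusive = only one replicate above 2-fold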;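 note: Ring1 transcript normalised to actin housekeeping signal by TaqMan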
Fgf4 repress: represses Fgf4 in mouse ESCs, confirming esBAF inhibition | actives 4% (n = 550) | Fgf4 expression fold change at 33 µM | AID 743177 | shares compounds with esBAF inh | mouse ESC E14, Fgf4 mRNA qPCR fold change; stronger effect = lower value;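 active = Fgf4 expression under 0.8 fold of control in both repeat measurements at one or both tested doses; inconclusive = under 0.8 fold in just a single repeat measurement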;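 note: Fgf4 transcript normalised to actin in duplex TaqMan qPCR; cells exposed to compound for 24 h before lysis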
Bmi1 derepress: de-represses Bmi1 in mouse ESCs, confirming esBAF inhibition. shares compounds with esBAF inh. mouse ESE14 ES cells, Bmi1 mRNA qPCR fold; stronger effect = higher value. fold change at 33 µM. 550 tested, under 10 active. AID 743180;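 active = Bmi1 expression fold change above 6 at either tested concentration, seen in replicate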;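 note: higher fold means more Bmi1 de-repression and stronger esBAF inhibition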
A549 cytotox: A549 cell cytotoxicity; shares compounds with esBAF inh; plate reader; cell viability change % (negative = cytotoxic), % at 25 µM, hits read low; 550 tested, under 10 active; call rule not given here
HepG2 tox SP: kills or reduces viability of HepG2 cells. shares compounds with esBAF inh. HepG2 cytotoxicity, plate reader; stronger effect = lower value. activity change, negative = inhibition, % at 25 µM. actives 4% (n = 550); in the data active = activity change below about -50%
HEK293 cytotox SP: kills or reduces viability of HEK293 cells; shares compounds with esBAF inh; HEK293 cytotoxicity, plate reader; activity change, negative = inhibition, % at 25 µM, hits read low; actives 3% (n = 550); AID 743190; in the data active = activity change below about -38%, passing the limit was not always enough
Of the large screens only hits and unclear results are named; the others gave an inactive call (follow-up assays come after a bar, where shown).

COc1c(C(=O)NNC(=O)c2ccccc2)csc1Br	Wnt bcat act 39, esBAF inh 56 | esBAF Ring1 qPCR inactive | Fgf4 repress inactive | Bmi1 derepress inactive | A549 cytotox inactive | HepG2 tox SP inactive | HEK293 cytotox SP inactive
Cc1cc(N2CCOCC2)nc2ccc(NC(=O)CCC(=O)N3CCN(c4ccccc4F)CC3)cc12	MITF act 119.6, esBAF inh 74.1 | esBAF Ring1 qPCR inactive | Fgf4 repress inactive | Bmi1 derepress inactive | A549 cytotox inactive | HepG2 tox SP inactive | HEK293 cytotox SP inactive
Cc1ccc2oc(C(=O)NCc3ccc(S(N)(=O)=O)cc3)cc(=O)c2c1	none
O=C(C[C@H]1C=C[C@@H](NC(=O)Cc2cccnc2)[C@@H](CO)O1)NCc1ccc2c(c1)OCO2	none (no result: MITF act)
O=C(Nc1ccc2c(c1)OCO2)c1cnc(Cl)c(Cl)c1	esBAF inh 54.3 | esBAF Ring1 qPCR inactive | Fgf4 repress inactive | Bmi1 derepress inactive | A549 cytotox inactive | HepG2 tox SP inactive | HEK293 cytotox SP inactive
Cc1cc(C)cc(NC(=O)C2CCN(S(=O)(=O)c3ccc4[nH]c(=O)ccc4c3)CC2)c1	none (no result: MITF act)
Cc1ccc(CNc2nc3ccccc3n2C)o1	esBAF inh 42 (no result: MITF act)
CCCCCn1c2nc3ccccc3nc2c2c(=O)n(CC(C)C)cnc21	none (no result: Wnt bcat act, rRNA inh HTS, AF4-AF9 inh)
Cc1ccc(S(=O)(=O)NCc2ccccc2)cc1C(=O)NC1CCC(C)CC1 (stereo not given)	esBAF inh 74 | esBAF Ring1 qPCR inactive | Fgf4 repress inactive | Bmi1 derepress inactive | A549 cytotox inactive | HepG2 tox SP inactive | HEK293 cytotox SP inactive
COc1ccc(-c2cc(C(=O)Nc3ccc(NC(C)=O)cc3)[nH]n2)c(C)c1	esBAF inh 60.6 (no result: MITF act) | esBAF Ring1 qPCR inactive | Fgf4 repress inactive | Bmi1 derepress inactive | A549 cytotox inactive | HepG2 tox SP inactive | HEK293 cytotox SP inactive
C=CCNc1nc(NCc2ccc(NC(C)=O)cc2)c2sc(-c3ccccc3)cc2n1	esBAF inh 66 (no result: MITF act) | A549 cytotox -69 | HepG2 tox SP -88 | HEK293 cytotox SP -121
Cc1cccc(NC(=O)c2ccccn2)c1C	Wnt bcat act 36.3, esBAF inh 62.8 (no result: rRNA inh HTS, AF4-AF9 inh) | esBAF Ring1 qPCR inactive | Fgf4 repress inactive | Bmi1 derepress inactive | A549 cytotox inactive | HepG2 tox SP inactive | HEK293 cytotox SP inactive
COC1CCCN(C(=O)c2ccc(OC3CCN(CCc4ccccc4)CC3)cc2)C1 (stereo not given)	none (no result: esBAF inh)
Cc1ccc(C(=O)CN2C(=O)NC3(CCCCCC3)C2=O)c(C)c1	MITF act 114.6, esBAF inh 79.8 | esBAF Ring1 qPCR inactive | Fgf4 repress inactive | Bmi1 derepress inactive | A549 cytotox inactive | HepG2 tox SP inactive | HEK293 cytotox SP inactive
Cc1ccnc(NC(=O)CCCc2ccccc2)c1	esBAF inh 65 (no result: Wnt bcat act, rRNA inh HTS) | esBAF Ring1 qPCR inactive | Fgf4 repress inactive | Bmi1 derepress inactive | A549 cytotox inactive | HepG2 tox SP inactive | HEK293 cytotox SP inactive
COc1ccc(C(=O)Nc2cc3c4c(c2)CC(=O)N4CCC3)c(OC)c1	MITF act 86, esBAF inh 67 (no result: Wnt bcat act, rRNA inh HTS, AF4-AF9 inh) | esBAF Ring1 qPCR inactive | Fgf4 repress inactive | Bmi1 derepress inactive | A549 cytotox inactive | HepG2 tox SP inactive | HEK293 cytotox SP inactive
Cc1cc(Cl)c(O)c(-n2nc3ccccc3n2)c1	esBAF inh 61 | esBAF Ring1 qPCR inactive | Fgf4 repress inactive | Bmi1 derepress inactive | A549 cytotox inactive | HepG2 tox SP inactive | HEK293 cytotox SP inactive
CC1CCN(c2oc(-c3cccc4ccccc34)nc2C#N)CC1	MITF act inconclusive, esBAF inh 67.1 (no result: AF4-AF9 inh) | esBAF Ring1 qPCR inactive | Fgf4 repress inactive | Bmi1 derepress inactive | A549 cytotox inactive | HepG2 tox SP -52.6 | HEK293 cytotox SP inactive
O=C(CNC(=O)c1ccccc1F)Nc1ccc2c(c1)OCO2	esBAF inh 62.1 (no result: rRNA inh HTS) | esBAF Ring1 qPCR inactive | Fgf4 repress inactive | Bmi1 derepress inactive | A549 cytotox inactive | HepG2 tox SP inactive | HEK293 cytotox SP inactive
CCOC(=O)C1CCN(c2ncnc3c2oc2ccc(Cl)cc23)CC1	none (no result: Wnt bcat act, rRNA inh HTS, AF4-AF9 inh)
CN(C)c1ccc(-c2ccc3oc(-c4ccsc4)cc(=O)c3c2)cn1	MITF act 124, Wnt bcat act 38, esBAF inh 69 (no result: AF4-AF9 inh) | esBAF Ring1 qPCR inactive | Fgf4 repress inactive | Bmi1 derepress inactive | A549 cytotox inactive | HepG2 tox SP inactive | HEK293 cytotox SP inactive
Cc1ccn2cc(C(=O)Nc3nnc(C)s3)nc2c1	MITF act inconclusive, esBAF inh 55 (no result: rRNA inh HTS, AF4-AF9 inh) | esBAF Ring1 qPCR inactive | Fgf4 repress inactive | Bmi1 derepress inactive | A549 cytotox inactive | HepG2 tox SP inactive | HEK293 cytotox SP inactive
C/C(=N\NC(=O)C1CC1)c1cccnc1	none (no result: Wnt bcat act, rRNA inh HTS, AF4-AF9 inh, esBAF inh)
C/C(=C\c1ccc(Cl)cc1)C(=O)c1c(C)cc(C)[nH]c1=O	none
O=C(/C=C/c1ccccc1Cl)N(Cc1ccccc1)C1CCS(=O)(=O)C1 (stereo not given)	none (no result: Wnt bcat act, rRNA inh HTS, AF4-AF9 inh, esBAF inh)
COc1cccc(C2CC(c3cccs3)Nc3ncnn32)c1 (stereo not given)	none (no result: Wnt bcat act, rRNA inh HTS, AF4-AF9 inh)
COc1ccc(Cl)c(-c2cc(C(=O)Nc3ccccc3)[nH]n2)c1	esBAF inh 97 (no result: MITF act) | esBAF Ring1 qPCR inactive | Fgf4 repress inconclusive | Bmi1 derepress inactive | A549 cytotox inactive | HepG2 tox SP inactive | HEK293 cytotox SP inactive
Cc1ccc(N(C(=O)c2csnn2)C(C(=O)NC(C)(C)C)c2ccncc2)cc1 (stereo not given)	none
CCOC(=O)N1CCN(C(=O)c2ccccc2NC(=O)COc2ccccc2C)CC1	none (no result: MITF act)
Cc1nn(-c2ccccc2)c(N)c1Sc1ccc([N+](=O)[O-])cc1	none (no result: Wnt bcat act, rRNA inh HTS, AF4-AF9 inh, esBAF inh)
COc1ccc(-c2cc(C(=O)Nc3ccc(C(N)=O)cc3)c3ccccc3n2)cc1	esBAF inh 57.4 (no result: MITF act) | esBAF Ring1 qPCR inactive | Fgf4 repress inconclusive | Bmi1 derepress inactive | A549 cytotox inactive | HepG2 tox SP inactive | HEK293 cytotox SP inactive
COc1cc(/C=C/c2ccc(O)cc2)cc(OC)c1	esBAF inh 60.6 (no result: MITF act) | esBAF Ring1 qPCR inactive | Fgf4 repress inactive | Bmi1 derepress inactive | A549 cytotox inactive | HepG2 tox SP inactive | HEK293 cytotox SP inactive
C[C@H](CO)N1C[C@H](C)[C@@H](CN(C)Cc2ccc(C(=O)O)cc2)Oc2c(NS(=O)(=O)c3ccc(F)cc3)cccc2C1=O	none

Screening results as filed in PubChem BioAssay.
